KLF5 inh: kruppel-like factor 5 inhibition; DLD-1 KLF5 promoter-luciferase reporter, luminescence; inhibition, % at 5 µM; 0.23% of 290,000 active; AID 1700;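 active = inhibition above a per-plate limit of that plate's mean compound inhibition plus 3 SD, cut at about 60% in these data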;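 note: 0% = DMSO wells and 100% = LY294002 at 200 µM; higher means less KLF5 promoter-driven luciferase light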
aSyn 5UTR inh: MLPCN primary screen, SNCA 5' untranslated region; alpha-synuclein 5'UTR reporter, inhibitor activity; inhibition, % (tested at 7.5 µM); 0.82% of 300,000 active; AID 1813; in the data active = inhibition above about 60%;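 note: H4 neuroglioblastoma cells stably carrying SNCA 5'UTR luciferase fusion; 0% = DMSO wells and 100% = positive control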
IEC-6 tox: counter-screen for KLF5 inhibitors: cytotoxicity in IEC-6 cells. IEC-6 cytotoxicity, luminescence viability. inhibition, % at 5 µM. 0.78% of 290,000 active. AID 1825; in the data active = inhibition above about 22%;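 note: 0% = plate median of test compound wells and 100% = cytotoxic reference compound wells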
BaF3 parental: parental Ba/F3 viability inhibition as JAK2V617F counter-screen. 1.1% of 220,000 active. AID 1486. inhibition, % at 5.6 µM. CellTiter-Glo ATP luminescence;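 active = inhibition above a per-campaign cutoff, the mean inhibition of all tested compounds plus 3 SD, cut at about 27% in these data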;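 note: 0% = DMSO wells and 100% = JAK Inhibitor I control wells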
APP 5UTR inh: APP translation inhibition; SH-SY5Y APP 5'UTR-luciferase reporter, luminescence; inhibition, % at 2 µM; 0.82% of 190,000 active; AID 1285;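 active = inhibition above a set limit, derived from the sample mean plus 3 SD, cut at about 45% in these data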
Ba/F3 V617F tox: reduce viability of Ba/F3 cells dependent on JAK2V617F; AID 1446; inhibition, % at 5.6 µM; 1.1% of 220,000 active; Ba/F3 EpoR-JAK2V617F viability, ATP luminescence;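 active = inhibition above the campaign mean plus 3 SD over all tested compounds, cut at about 24% in these data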;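 note: cytokine-independent growth of Ba/F3 cells driven by EpoR plus mutant JAK2; 0% = DMSO-treated cells and 100% = JAK inhibitor I control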
An asterisk follows results filed as active. Sampled rows, rich in hits. Any-hit rate of the full collection: about 2.2%.

`CCOc1ccc2c(c1)c(N=NC(=N)N)c(O)n2C` gave KLF5 inh -19, aSyn 5UTR inh -2, IEC-6 tox 13, BaF3 parental 69*, APP 5UTR inh -2 and Ba/F3 V617F tox 44*.
CN(C)C(CNC(=O)c1c(F)cccc1Cl)c1ccco1 (centres undefined) was read as KLF5 inh -29, aSyn 5UTR inh 4 and IEC-6 tox -3.
Screening CCn1c(=O)cc(OCC(=O)NCc2ccco2)c2ccccc21 returned KLF5 inh -24, aSyn 5UTR inh 4, IEC-6 tox 2, BaF3 parental 1, APP 5UTR inh 6 and Ba/F3 V617F tox -4.
For COc1ccc(F)cc1CSc1nnnn1-c1ccc(O)cc1 the results were KLF5 inh 9, aSyn 5UTR inh 11 and IEC-6 tox -1.
For COc1cccc(CC2(CO)CCN(Cc3cnc(N4CCOCC4)s3)CC2)c1 the results were KLF5 inh -21, aSyn 5UTR inh 0, IEC-6 tox -2, BaF3 parental 2, APP 5UTR inh 2 and Ba/F3 V617F tox -3.
`CCOC(=O)c1[nH]c(C)c(C(=O)OCC)c1C` gave KLF5 inh -56, aSyn 5UTR inh -4, IEC-6 tox 0, BaF3 parental -5, APP 5UTR inh -19 and Ba/F3 V617F tox -1.
`CCOCCCNC(=O)c1ccc2c(c1)N=C(CC)c1cc(Br)ccc1S2` gave KLF5 inh 74*, aSyn 5UTR inh 88*, IEC-6 tox 93*, BaF3 parental 95*, APP 5UTR inh 94* and Ba/F3 V617F tox 92*.
`CCOc1ccccc1C1CC(=O)Nc2cc(OC)c(OC)c(OC)c21` (centres undefined) gave KLF5 inh -49, aSyn 5UTR inh 27, IEC-6 tox -4, BaF3 parental 2, APP 5UTR inh -5 and Ba/F3 V617F tox -1.
`COC(=O)c1sccc1NC(=O)c1c(C)c(-c2cccc(Cl)c2)nc2ccccc12` gave KLF5 inh 1, aSyn 5UTR inh 5, IEC-6 tox -8, BaF3 parental 3, APP 5UTR inh 50* and Ba/F3 V617F tox -3.
For O=C(CCl)Nc1ccccc1Sc1ccc(Cl)cc1 the results were KLF5 inh -31, aSyn 5UTR inh 93*, IEC-6 tox 4, BaF3 parental 1 and Ba/F3 V617F tox 0.
O=C(Nc1ccc(S(=O)(=O)N2CCOCC2)cc1)c1cccc(Br)c1 was read as KLF5 inh 0, aSyn 5UTR inh -28 and IEC-6 tox 2.
Nc1c(Cl)ncnc1N/N=C/c1cccnc1 was read as KLF5 inh -19, aSyn 5UTR inh -40, IEC-6 tox 1, BaF3 parental 19 and Ba/F3 V617F tox 4.
O=[N+]([O-])c1ccc(N/N=C/c2c[nH]c3ccccc23)cc1 was read as KLF5 inh -11, aSyn 5UTR inh -139, IEC-6 tox 11, BaF3 parental 32*, APP 5UTR inh 8 and Ba/F3 V617F tox 52*.
Screening O=C(Nc1ccccc1N1CCCCC1)c1ccc(-c2ccc(Cl)cc2)o1 returned KLF5 inh 0, aSyn 5UTR inh 99*, IEC-6 tox -1, BaF3 parental -2, APP 5UTR inh 84* and Ba/F3 V617F tox -2.
Screening Cn1c(-c2cccs2)[n+](C)c2ccccc21 returned KLF5 inh 12, aSyn 5UTR inh 14, IEC-6 tox 7, BaF3 parental 32*, APP 5UTR inh -7 and Ba/F3 V617F tox 49*.
`Cc1ccc(C(C)C)c(OCc2ccc(C(=O)N/N=C/c3ccc(C(=O)O)cc3)cc2)c1` gave KLF5 inh -28, aSyn 5UTR inh 37, IEC-6 tox 7, BaF3 parental 3 and Ba/F3 V617F tox 0.
Screening CC(=O)Nc1ccc(Nc2nc(C)c([N+](=O)[O-])c(N(C)c3ccccc3)n2)cc1 returned KLF5 inh -15, aSyn 5UTR inh 86*, IEC-6 tox 6, BaF3 parental 0 and Ba/F3 V617F tox -5.
Nc1ccccc1C#Cc1ccccc1 was read as KLF5 inh -109, aSyn 5UTR inh -162, IEC-6 tox 0, BaF3 parental 35*, APP 5UTR inh -119 and Ba/F3 V617F tox 14.
Screening CCCCc1ccc(N=N/C(C(=O)Nc2ccc(NC(C)=O)cc2OC)=C(/C)O)cc1 returned aSyn 5UTR inh 13.
For CCCN(CCC)S(=O)(=O)c1ccc(C(=O)Nc2nnc(-c3cccc(OC)c3)o2)cc1 the results were KLF5 inh -23, aSyn 5UTR inh 70*, IEC-6 tox -1, BaF3 parental 4, APP 5UTR inh 21 and Ba/F3 V617F tox -3.
For CCCCn1c(CN2CCN(c3ccccc3)CC2)nc2c1c(=O)n(C)c(=O)n2C the results were KLF5 inh -2, aSyn 5UTR inh -31, IEC-6 tox 6, BaF3 parental 29*, APP 5UTR inh -3 and Ba/F3 V617F tox 23.
